This passage reports binding signal results from paper PMC10668032, “Altered binding affinity of SIX1-Q177R correlates with enhanced WNT5A and WNT pathway effector expression in Wilms tumor”.

In all, about 33,000 sequences were measured (“e-score”: median about -0.053, highest 2% from about 0.38 on). Many of the other results were omitted from the sample, so the highest values are more common in it than they were.

The experiment deals with T1, SIX1 homeodomain (reference allele) (human, UniProt Q15475 108-198).
T1 sequence: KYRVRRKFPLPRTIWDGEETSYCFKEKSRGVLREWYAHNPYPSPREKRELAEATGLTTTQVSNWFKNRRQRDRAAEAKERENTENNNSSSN
In words: universal protein binding microarray; Universal all-10-mer PBM (8x60K, AMADID 030236), 300 nM GST-tagged protein, Alexa Fluor 488 anti-GST; buffer, salt, pH and temperature not stated (as in Berger); high values mean tight binding. Conditions: protein: ivt; tags: N-terminal GST; dsDNA, one strand shown. In a few lines:
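GST-tagged homeodomains were made by in vitro transcription/translation and quantified by anti-GST western blot against a recombinant GST standard curve. They were applied in duplicate at 300 nM final concentration to universal 'all 10-mer' protein binding microarrays (8×60K format). Binding was quantified as 8-mer E-scores with the Universal PBM Analysis Suite.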
ATCATAAG: the binding signal turned out to be 0.286 ± 0.0333 E-score. The figure for ACTGGTAT is 0.386 ± 0.034 E-score; for GTATGAAC it is 0.208 ± 0.0436 E-score; for CTATCGAG it is 0.157 ± 0.0365 E-score.

Turning to AGGGATCC, the binding signal was found to be 0.386 ± 0.0382 E-score. Regarding CAGATCGC, the binding signal turned out to be 0.284 ± 0.0237 E-score. For GAAGGATA the value was 0.268 ± 0.0478 E-score. The figure for AATGATAT is 0.44 ± 0.0479 E-score; for CCGTATAA it is 0.226 ± 0.0709 E-score; for CGGGTGGA it is 0.236 ± 0.0891 E-score.

Turning to TATCCTCA, the binding signal was 0.37 ± 0.037 E-score. For ATATCGGC the value was 0.394 ± 0.011 E-score; for CGCGATAC, 0.458 ± 0.000728 E-score. For AGATCACC the value was 0.317 ± 0.00333 E-score. The figure for ATACCTTC is 0.323 ± 0.0961 E-score; for AACACCAC it is 0.255 ± 0.026 E-score. As to ACACCTGG, the binding signal worked out at 0.172 ± 0.0558 E-score.

Consider ATCTCACC, for which the binding signal turned out to be 0.335 ± 0.0374 E-score.

For GGTATATA, the binding signal stood at 0.384 ± 0.0217 E-score. For CACCCCAC the value was 0.263 ± 0.128 E-score; for AATACCAC, 0.33 ± 0.0283 E-score; for CGGTATGA, 0.225 ± 0.00643 E-score. For ATTCAATA the value was 0.161 ± 0.0419 E-score. For CCCATGGG the value was 0.152 ± 0.0229 E-score.

As for GGTGATAC, the binding signal was found to be 0.4856 ± 0.00178 E-score. On to AACCGATA, for which the binding signal stood at 0.41 ± 0.00758 E-score.

Consider GGTTAGAA, for which the binding signal was 0.153 ± 0.0251 E-score. As to TAGGCGAA, the binding signal was 0.164 ± 0.00529 E-score. For AAGGGTGA the value was 0.21 ± 0.0127 E-score; for AACCTATA, 0.205 ± 0.0654 E-score; for ATCGAAGG, 0.179 ± 0.0692 E-score.

Consider GTTAGATA, for which the binding signal was 0.248 ± 0.0413 E-score. Regarding ATCCCCTC, the binding signal was 0.387 ± 0.0304 E-score. The figure for GTATCGTA is 0.4227 ± 0.00184 E-score; for ATCTGTCC it is 0.29 ± 0.0606 E-score. For GGCCGATA the value was 0.29107 ± 0.000269 E-score. The figure for CAATGATC is 0.31 ± 0.0312 E-score.

As to CATATTAA, the binding signal was 0.175 ± 0.121 E-score. Turning to TCCCCTCA, the binding signal turned out to be 0.175 ± 0.0645 E-score. On to AGTGACAC, for which the binding signal stood at 0.354 ± 0.0169 E-score. The figure for GAGGTGTA is 0.233 ± 0.0426 E-score; for TATGGTAA it is 0.166 ± 0.0578 E-score; for TATTGAGA it is 0.237 ± 0.0198 E-score. For GTATGACA the value was 0.153 ± 0.0497 E-score; for ATCACGTC, 0.189 ± 0.0151 E-score; for ATCACTTG, 0.29 ± 0.0319 E-score. The figure for AGATCACT is 0.385 ± 0.0244 E-score; for ATCCATCG it is 0.246 ± 0.0374 E-score. On to AAGATCCC, for which the binding signal came to 0.243 ± 0.0194 E-score. For ATATCTGA the value was 0.356 ± 0.0383 E-score. Turning to AGTGATAT, the binding signal was 0.451 ± 0.0283 E-score. For CGGATCTC the value was 0.342 ± 0.0442 E-score; for GACGATAC, 0.453 ± 0.00476 E-score; for TATACTCA, 0.192 ± 0.0629 E-score. The figure for CCCCATCG is 0.152 ± 0.0278 E-score. For GCTATCTA the value was 0.169 ± 0.00501 E-score; for AGAGATAC, 0.38 ± 0.00418 E-score. Consider ATCCCTAC, for which the binding signal came out at 0.307 ± 0.0295 E-score. CAGATAGG: the binding signal was found to be 0.245 ± 0.0333 E-score. The figure for GATACAAC is 0.305 ± 0.0152 E-score; for CTCCATCA it is 0.157 ± 0.0276 E-score; for ATGATATA it is 0.414 ± 0.0235 E-score. In the case of CGAGGATA, the binding signal was 0.384 ± 0.0112 E-score. For ATATAACC the value was 0.177 ± 0.0584 E-score; for GGTTATAC, 0.261 ± 0.0421 E-score. The figure for ACTCGGAT is 0.38 ± 0.00767 E-score.

As to CGATACAG, the binding signal is 0.313 ± 0.044 E-score. As to ACCGCGCG, the binding signal was determined as 0.175 ± 0.0242 E-score.

Regarding TATCCAAA, the binding signal turned out to be 0.297 ± 0.0104 E-score. The figure for GAACCCGA is 0.19 ± 0.0702 E-score; for GAGATATA it is 0.359 ± 0.0685 E-score; for CTCCGGTA it is 0.244 ± 0.0299 E-score.

On to CCTATCCC, for which the binding signal amounted to 0.291 ± 0.0369 E-score. In the case of ACTATACG, the binding signal turned out to be 0.247 ± 0.0175 E-score. For CGTCTCAC the value was 0.254 ± 0.0158 E-score; for ACCGGTAT, 0.37 ± 0.0044 E-score. For the sequence AGTATTAG, the binding signal came to 0.301 ± 0.0212 E-score. Regarding ACACCTCT, the binding signal was found to be 0.239 ± 0.0609 E-score. For CAGATCAC the value was 0.3666 ± 0.00216 E-score; for ATCCGGGA, 0.295 ± 0.0471 E-score; for AAGGGATA, 0.37 ± 0.0084 E-score. For GAGATACC the value was 0.44068 ± 0.000332 E-score; for AAGCGATA, 0.376 ± 0.0611 E-score.

As for GTGTGAGA, the binding signal stood at 0.245 ± 0.029 E-score.
